Screening data as filed in PubChem.
Only some compounds are listed: those with a hit (about 3.2% of all), similar ones and a draw of the others.
p53null 39C tox: qHTS Screen for Compounds that Selectively Target Cancer Cells with p53 Mutations: Cytotoxicity of p53 Null Cells at the Nonpermissive Temperature | H1299 p53-null (neo) cells, 39C, ATPlite viability, 24 h | Potency, µM (titrated, usually from 46.1 µM), for the others: at the top dose activity, negative = cell killing, most hits filed as cytotoxic | hit rate 0.97% among 55,000 | AID 904, 2007;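 note: potency is the fitted concentration of half-maximal effect; 0% = DMSO only and -100% = full killing by 100 µM tamoxifen; nearly all actives have a fitted effect of over 50% in size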
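Cells seeded at 600/well, 37C overnight. Compound added (up to 46 uM), plates shifted to 39C for 24 hr. ATPlite added, luminescence read after 20 min at room temperature.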
PMP22 txn: Cell-based coincidence reporter assay to measure PMP22 gene transcription in S16 Pmp22-F2sN cells - Primary screen | S16 Pmp22-F2sN Schwann cells, FLuc/NLuc coincidence luminescence, 24 h | Potency, µM (doses to about 57.5 µM), without a hit: top-dose activity change, negative = inhibition, hits mostly inhibitors | hit rate 2% among 43,000 | AID 1508649, 2021; active = clear falling dose curves in both reporters; inconclusive = both reporters move, but less clearly or upward; inactive = either reporter flat; the % is the NLuc reporter signal; note: potency is the fitted concentration of half-maximal effect; % is set by controls: 0 for no effect and ±100 for the full control effect
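S16(c9) Schwann cells with FLuc/NLuc coincidence reporter in the Pmp22 3' UTR; compounds pin-transferred, 24 h at 37C. Dual-luciferase read: FLuc first, then NLuc after Stop&Glo, each 10 min at room temperature.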
mTORC1 inh: Acumen qHTS Assay for Inhibitors of the mTORC1 Signaling Pathway in MEF (Tsc2-/-, p53-/-) Cells: Sytravon; Tsc2-/- p53-/- MEF, phospho-rpS6 immunofluorescence/PI, 24 h; Potency, µM (highest dose often 38.3 µM), without a hit: top-dose activity change, negative = inhibition, most hits filed as inhibitors; hit rate 0.78% among 44,000; AID 493208, 2011;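 note: potency is the fitted concentration of half-maximal effect; plate controls were DMSO for no effect and rapamycin for full effect; nearly all actives have a fitted effect of over 50% in size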
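Readout is phospho-S6 Alexa 488 signal normalized to PI per well, reported as % active cells with thresholds set from rapamycin (7.5 nM) and DMSO controls. Cells: Tsc2-/-, p53-/- MEFs, 24 hrs compound at 37 C; PI cell number serves as viability.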
S16 F2sN tox: Cell viability qHTS assay in S16 Pmp22-F2sN cells; S16 Pmp22-F2sN Schwann cells (luciferase reporters placed in the Pmp22 gene) viability, CellTiter-Glo, 24 h; Potency, µM (series often up to 57.5 µM), without a hit: top-dose activity change, negative = cytotoxicity, usual class: cytotoxic; hit rate 0.48% among 43,000; AID 1508642, 2021; note: potency is the fitted concentration of half-maximal effect; % is set by controls: 0 for no effect and ±100 for the full control effect; nearly all actives have a fitted effect of over 65% in size
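Rat S16 Schwann reporter line, 24 h treatment with library compounds delivered at 23 nL per well. Cell viability by CellTiter-Glo luminescence.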
p53null 32C kill: qHTS Screen for Compounds that Selectively Target Cancer Cells with p53 Mutations: Cytotoxicity of p53 Null Cells at the Permissive Temperature; H1299-neo p53 null cells, ATP luminescence, 24 h, 32C; Potency, µM (series often up to 46.1 µM), inactives show at the highest dose activity change, negative = cytotoxicity, most hits filed as cytotoxic; hit rate 0.62% among 55,000;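 note: potency is the fitted concentration of half-maximal effect; 0% = DMSO only and -100% = full killing by 100 µM tamoxifen; nearly all actives have a fitted effect of over 55% in size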
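AC50 values derive from Hill modelling of qHTS concentration-response data (up to 46 uM) in H1299-neo cells. Cells were treated 24 h at 32C following overnight attachment at 37C; viability was read as cellular ATP.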
NLuc sat counter: Biochemical NLuc saturation counterscreen for small molecule modulators of PMP22 gene expression - Nano-Glo assay | shares compounds with PMP22 txn | Secreted NLuc enzyme (filtered S16 cell medium), Nano-Glo luminescence | Potency, µM (top dose mostly 57.5 µM), for the others: at the top dose activity change, negative = inhibition, actives largely listed as inhibitors | hit rate 4% among 690; note: potency is the fitted concentration of half-maximal effect; % is set by controls: 0 for no effect and ±100 for the full control effect
NLuc Km counter: Biochemical coelenterazine-based NLuc counterscreen for small molecule modulators of PMP22 gene expression - Km assay | shares compounds with PMP22 txn | secreted NLuc enzyme, coelenterazine luminescence, Km conditions | Potency, µM (doses to about 57.5 µM), inactives show at the highest dose activity change, negative = inhibition, actives largely listed as inhibitors | hit rate 5% among 690 | AID 1508639, 2021; note: potency is the fitted concentration of half-maximal effect; % is set by controls: 0 for no effect and ±100 for the full control effect
FLuc ctr PMP22: Biochemical FLuc counterscreen for small molecule modulators of PMP22 gene expression; AID 1508640, 2021; 690 tested, under 10 active; shares compounds with PMP22 txn; Potency, µM (series often up to 57.5 µM), inactives show at the highest dose activity, negative = inhibition, most hits filed as inhibitors; purified P. pyralis FLuc, luminescence, 10 min; note: % of control where 0% means no effect
Target sequence (P08659 whole entry, looked up): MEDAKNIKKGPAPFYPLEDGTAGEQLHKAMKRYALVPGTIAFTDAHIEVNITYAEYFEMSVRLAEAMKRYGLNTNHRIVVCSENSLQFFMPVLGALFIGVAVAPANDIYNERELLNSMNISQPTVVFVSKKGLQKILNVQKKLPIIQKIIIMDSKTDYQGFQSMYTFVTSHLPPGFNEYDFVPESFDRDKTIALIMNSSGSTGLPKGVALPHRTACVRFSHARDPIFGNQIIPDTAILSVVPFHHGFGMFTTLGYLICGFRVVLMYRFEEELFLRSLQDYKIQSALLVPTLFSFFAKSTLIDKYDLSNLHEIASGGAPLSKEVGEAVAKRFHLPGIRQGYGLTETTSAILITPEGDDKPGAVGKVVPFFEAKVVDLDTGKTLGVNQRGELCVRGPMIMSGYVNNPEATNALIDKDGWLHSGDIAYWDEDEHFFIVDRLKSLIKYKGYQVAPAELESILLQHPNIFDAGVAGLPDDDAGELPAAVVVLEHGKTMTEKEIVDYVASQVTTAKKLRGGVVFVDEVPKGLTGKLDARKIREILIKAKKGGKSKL
S16 viab conf: Cell viability qHTS assay in S16 Pmp22-F2sN cells - Confirmatory screen | Potency, µM (top dose mostly 57.5 µM), for the others: at the highest dose activity change, negative = viability loss, hits mostly cytotoxic | AID 1508641, 2021 | shares compounds with PMP22 txn | hit rate 7% among 690 | S16 Schwann cells viability, CellTiter-Glo ATP luminescence, 24 h; note: potency is the fitted concentration of half-maximal effect; % is set by controls: 0 for no effect and ±100 for the full control effect
PMP22 txn cnf: Cell-based coincidence reporter assay to measure PMP22 gene transcription in S16 Pmp22-F2sN cells - Confirmatory screen | hit rate 22% among 690 | shares compounds with PMP22 txn | Potency, µM (highest dose often 57.5 µM), without a hit: top-dose activity change, negative = inhibition, usual class: inhibitors | S16 Schwann cells Pmp22-F2sN, dual luciferase, 24 h; active = clear falling dose curves in both reporters; inconclusive = both reporters move, but less clearly or upward; inactive = either reporter flat; the % is the FLuc reporter signal; note: potency is the fitted concentration of half-maximal effect
PMP22 HiBiT cnf: Cell-based HiBiT reporter assay to measure PMP22 protein expression in S16 Pmp22-HiBiT cells - Confirmatory screen; Potency, µM (series often up to 27.9 µM), without a hit: at the highest dose activity change, negative = inhibition, most hits filed as inhibitors; shares compounds with PMP22 txn; AID 1508647, 2021; S16 Schwann cells Pmp22-HiBiT, luminescence, 48 h; 95 tested, under 10 active
Target sequence (P25094 whole entry, looked up): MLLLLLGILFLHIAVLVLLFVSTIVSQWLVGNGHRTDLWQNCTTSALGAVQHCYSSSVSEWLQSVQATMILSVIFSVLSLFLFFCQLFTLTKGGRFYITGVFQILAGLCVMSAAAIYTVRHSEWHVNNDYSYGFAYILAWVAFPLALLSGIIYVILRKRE
Numbers without * were called inactive; ? = inconclusive; . = not tested or not shown. Unless noted, calls come from the whole dose curve; as a rule, active = well fitted curve in the direction sought with a large enough effect; inconclusive = small, poorly fitted or top-dose-only effect, or another doubt; inactive = no such curve, though single readings can be large; an effect the other way counts as inactive or inconclusive.

SMILES | p53null 39C tox | PMP22 txn | mTORC1 inh | S16 F2sN tox | p53null 32C kill | NLuc sat counter | NLuc Km counter | FLuc ctr PMP22 | S16 viab conf | PMP22 txn cnf | others
COc1ccc(-c2noc(CSc3nnc(-c4ccncc4)n3-c3ccc(C)c(C)c3)n2)cc1 | ? | 13µM* | -5% | -24% | 23% | ? | ? | -2% | ? | ?
O=C(CSc1ncc2c(n1)-c1ccccc1N(Cc1ccc(F)cc1)S2(=O)=O)NCCc1ccccc1 | 6% | 18µM* | 3% | 4% | -3% | -1% | 2% | 7% | ? | ?
COc1ccc(CNC(=O)C(=O)Nc2cc(Cl)ccc2OC)cc1 | -13% | -10% | 1% | 10% | -2% | . | . | . | . | .
Cn1nnnc1SCCCNCc1ccccc1OCc1ccccc1Cl | -10% | 13µM* | ? | ? | -5% | -1% | ? | 1% | -27% | ?
O=C(CCS(=O)(=O)c1nc(-c2cccs2)cc(C(F)(F)F)n1)Nc1ccc(Br)cc1 | 47% | 6.4µM* | ? | ? | 5% | -7% | ? | -3% | ? | 11µM* | PMP22 HiBiT cnf=65%
Cc1ccc(-c2cc(C(F)(F)F)n3nc(C(=O)NCC45CC6CC(CC(C6)C4)C5)cc3n2)cc1 | 3% | -19% | 0% | -12% | -6% | . | . | . | . | .
Cc1cc(Nc2ccccc2Cl)n2nc(-c3ccco3)nc2n1 | -8% | -55% | 8% | 0% | -5% | . | . | . | . | .
COc1ccccc1CNC(=O)CCCCn1c(=O)c2ccccc2n(Cc2ccccc2C)c1=O | -7% | 14µM* | -8% | -4% | 7% | -16% | ? | 2% | -26% | ?
COc1ccc(-c2cc(C(F)(F)F)n3nc(C)c(-c4ccccc4)c3n2)cc1OC | -12% | 11µM* | -11% | 23% | 2% | 0% | 2% | 5% | -7% | ?
Clc1cccc(-c2noc3ncnc(NC4CCCCC4)c23)c1 | -11% | ? | -13% | -19% | -3% | -12% | 2% | -11% | -16% | 8.2µM* | PMP22 HiBiT cnf=-6%
Cn1c(=O)oc2cc(S(=O)(=O)N3CCCC(C(=O)N4CCN(c5ccccc5F)CC4)C3)ccc21 (configuration not stated) | -2% | ? | -6% | -1% | -5% | . | . | . | . | .
Cc1ccc(Cl)cc1N1CCN(C(=O)c2ccc(C)c(-n3c(C)nc4cccnc43)c2)CC1 | 62% | 19µM* | -3% | ? | 15% | 22µM* | 19µM* | 7% | -14% | ?
O=C(CCCCn1c(=O)c2ccccc2n(CC(=O)Nc2ccc(F)cc2F)c1=O)NCc1ccccc1Cl | -1% | 16µM* | -2% | 18% | 13% | -4% | -5% | 1% | -8% | ?
CC(=O)N1c2c(cc(Br)cc2S(=O)(=O)Nc2ccc(OC(F)(F)F)cc2)CC1C (configuration not stated) | 27% | 16µM* | ? | -24% | 25% | 22µM* | 1.5µM* | -5% | 3% | -30%
CCCn1ccc2c(OCC(=O)Nc3ccccc3C(=O)OCC)cccc2c1=O | -4% | 14µM* | -9% | -1% | -9% | -6% | 3% | -10% | 2% | ?
CCSc1ncc(Cl)c(C(=O)N(Cc2ccccc2)Cc2ccco2)n1 | 26% | ? | -3% | -2% | 27% | . | . | . | . | .
CCOC(=O)c1c(NC(=O)COc2cccc(C)c2C)sc(C(C)=O)c1C | -27% | 1% | 13% | 7% | -12% | . | . | . | . | .
COc1ccc(-c2noc(CSc3nnc(C)n3-c3ccc(F)cc3)n2)cc1 | -6% | ? | -5% | -10% | -10% | ? | ? | ? | -9% | -27%
COc1ccc(CCNC(=O)Cn2cnc3c(nnn3Cc3ccccc3F)c2=O)cc1OC | 9% | . | . | . | 3% | . | . | . | . | .
O=C(Nc1ccc2oc(-c3ccc(Br)cc3)nc2c1)c1cc2ccccc2o1 | -5% | -24% | 0% | 12% | 2% | . | . | . | . | .
Cc1cc(C)c2oc(C(=O)Nc3c(C(=O)c4ccc(F)cc4)oc4ccccc34)cc(=O)c2c1 | 8% | 5% | -6% | 4% | 2% | . | . | . | . | .
CCc1ccc(-c2nc(CN3CCC(C(=O)NCCc4ccc(C)cc4)CC3)c(C)o2)cc1 | 8% | ? | -8% | 21% | -3% | . | . | . | . | .
O=C(N/N=C/c1ccc(N2CCOCC2)o1)c1cccc(C(F)(F)F)c1 | 3% | . | . | . | 1% | . | . | . | . | .
